Source: PubChem BioAssay (NCI)
Compounds without any hit were thinned out: in the full panel of roughly 83,000, 20% have a hit.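 96-well plates, one dose, 48 hours. Percent growth reported; active if below 10.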 Unmarked numbers belong to inactive results. Calls of active or inactive are those of the source.

system: HL-60(TB) leukemia; assay: NCI-60 one-dose screen, 48 h (100 = growth as untreated, 0 = no growth, -100 = all killed); conditions: 10 µM unless noted

Row | SMILES | growth
1 | Cc1nn2c(/C=C3/C(=O)Nc4ccc(Cl)cc43)c(-c3ccccc3)nc2s1 | 81.5%
2 | CN1CSC(=S)N(Cc2ccccc2)C1 | 79.8%
3 | COc1cc(NC(=O)c2cncnc2Nc2ccc3c(ccn3Cc3ccccn3)c2)cc(OC)c1 | 4.49% (active)
4 | COc1ccc(CNC(=O)c2c(C)n([O-])c3ccc(OC)cc3[n+]2=O)cc1 | 92.5%
5 | CCc1ccc(C2=C(O)C(=O)C(c3ccc(CC)cc3)=C(O)C2=O)cc1 | -57.6% (active)
6 | CCC(CCCN(CC)CCc1ccccc1)OC(=O)c1cc(OC)c(OC)c(OC)c1 (stereo not given) | 95%
7 | Cc1ccc(NC(=S)/N=c2/n(-c3ccccc3)nc3n2CCN3C2=NCCN2)cc1 | 156%
8 | O=c1oc2ccc(Br)cc2c(=O)n1-c1ccc(I)cc1F | -49.1% (active)
9 | CCNCCNc1cc(-c2ccc(C#N)cc2)c(C#N)c2nc3ccccc3n12 | -45.4% (active)
10 | O=S(=O)(NCCCNc1nccc(-c2c(-c3cccc(F)c3)nc3sccn23)n1)c1cccc2ccccc12 | 53.9%
11 | Nc1ccc(Cl)cn1 | 100%
12 | O=C(CCN1CCCC1)Nc1ccc2c(NCCCc3ccccc3)c3ccccc3nc2c1 | -55.6% (active)
13 | O=C(N/N=C\c1ccc(Cl)cc1)C(=O)N/N=C\c1ccc(Cl)cc1 | 108%
14 | Cc1nc2c(O)cccc2cc1CO | 81.7%
15 | CN(C)Cc1c(-c2ccccc2)[nH]c2ccccc12 | 92.9%
16 | CC(O)Cc1c[nH]c(=O)[nH]c1=O (stereo not given) | 103%
17 | O=c1[nH][nH]c(=O)c2cc([N+](=O)[O-])ccc12 | 96.2%
18 | Brc1ccc2[nH]cc(-c3nc(-c4c[nH]c5ncccc45)cs3)c2c1 | 32.7%
19 | N#Cc1c(N)n2c(nc1=Nc1ccc(Cl)cc1)sc1cc(Cl)ccc12 | 117%
20 | CCOC(=O)c1c2c(n3ccc(NC(=O)CCN(CC)CC)cc13)C(=O)c1ncccc1C2=O | -48.5% (active)

Row | SMILES | growth
21 | CCOC(=O)CC1CSC(N/N=C/c2ccc(O)cc2)=N1 (stereo not given) | 97.6%
22 | Cl.Fc1c[c-]c(-c2ccccn2)c(F)c1.[Pt].c1ccc(P(c2ccccc2)C([PH+](c2ccccc2)c2ccccc2)[PH+](c2ccccc2)c2ccccc2)cc1 | 8.71% (active)
23 | COC1OCC(OS(=O)(=O)c2ccc(C)cc2)C(OC(=O)c2ccccc2)C1OC(=O)c1ccccc1 (stereo not given) | 25.4%
24 | O=C1OCC2=C1C(c1cccc(F)c1)c1cc3c(cc1N2CCO)OCO3 (stereo not given) | -28.9% (active)
25 | CCOC(=O)C(CNc1ccccc1)C(=O)OCC | 101%
26 | CCN(CC)CCOc1ccc(/C(=C(\Cl)c2ccccc2)c2ccccc2)cc1 | 75.9%
27 | O=S(=O)(O)c1cccnc1 | 61.8%
28 | CCN(CCO)CCCOc1ccc2c(Nc3cc(CC(=O)Nc4cccc(F)c4)[nH]n3)ncnc2c1 | -2.32% (active)
29 | COc1cccc(-c2nc(-c3ccc(NS(=O)(=O)c4ccccc4)cc3)[nH]c2-c2ccnc(Br)c2)c1 | -11.5% (active)
30 | CC1=CC2C(C(O)CC3(C)C2CC(C)C32OCOC23COCO3)C2(C)C/C(=C/O)C(=O)C=C12 (stereo not given) | -12.3% (active)
31 | Cn1c(C(=O)c2cccc3ccccc23)nc2ccccc21 | 3.94% (active)
32 | O=Nc1ccc(O)cc1 | 77%
33 | Oc1ccc2c(c1)CCc1ccccc1-2 | 103%
34 | COc1cccc2nc(Nc3cccc(NC(=O)c4ccc(N5CCN(C)CC5)c(C(F)(F)F)c4)c3)ccc12 | 37.6%
35 | CC(C)(C)c1cc(O)c(C(C)(C)C)cc1O | 35.1%
36 | CC(C)CCN(CCC(C)C)CC(=O)Nc1ccc(S(=O)(=O)c2ccc(NC(=O)CN(CCC(C)C)CCC(C)C)cc2)cc1 | 19.1%
37 | CC(=O)c1sc(-c2ccccc2)cc1N | 83.6%
38 | Nc1nc(Cl)c2[nH]cnc2n1 | 89.5%
39 | Cn1cc(-c2csc(-c3cn(CCCN4CCOCC4)c4ccccc34)n2)c2cccnc21 | 70.9%
40 | Cc1cccc(/C=C/c2c(C(=O)/C=C/c3ccccc3)c(C)nc3ccccc23)c1 | -15.8% (active)
